Reference: PMC7862700, “An all-to-all approach to the identification of sequence-specific readers for epigenetic DNA modifications on cytosine”

Experiments:
Assay in all cases: DAPPL (digital affinity profiling via proximity ligation, sequencing); 10 mM Tris-HCl pH 7.5, 50 mM NaCl, 1 mM DTT, 4% glycerol, room temperature, 30 min; GST-TFs on glutathione beads, 16-mer random dsDNA library, 0.1% formaldehyde crosslink after washing; high values mean tight binding
FEV = biological target: T1, FEV (Homo sapiens, UniProt Q99581 1-238); settings: protein: recombinant; tags: N-terminal GST; dsDNA, one strand shown
T1 sequence: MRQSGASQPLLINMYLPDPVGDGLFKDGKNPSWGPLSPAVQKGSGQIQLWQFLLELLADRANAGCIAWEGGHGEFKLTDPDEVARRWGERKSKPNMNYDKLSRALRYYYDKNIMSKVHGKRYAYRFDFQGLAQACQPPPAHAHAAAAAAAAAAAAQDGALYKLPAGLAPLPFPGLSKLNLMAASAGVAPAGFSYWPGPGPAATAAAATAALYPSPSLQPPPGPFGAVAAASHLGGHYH
Procedure, shortened: (§1)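 Human transcription factors fused to GST were expressed in yeast, captured on glutathione beads, given DNA barcodes and pooled with a GST-only negative control. Pools were incubated with 200 nmole of a 16-mer random double-stranded DNA library in Tris/NaCl/DTT/glycerol buffer at room temperature for 30 min. They were then washed, crosslinked with 0.1% formaldehyde, proximity-ligated (BsaI/T4 ligase, 1 h, 37 °C), PCR-amplified and sequenced on an Illumina NextSeq500. Binding signal is each 6-mer's read frequency for a factor divided by its frequency for the GST control.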

ETV5 = ETV5 (Homo sapiens, UniProt P41161 1-510); settings: protein: recombinant; tags: N-terminal GST; dsDNA, one strand shown
Chain of ETV5 (P41161 whole entry): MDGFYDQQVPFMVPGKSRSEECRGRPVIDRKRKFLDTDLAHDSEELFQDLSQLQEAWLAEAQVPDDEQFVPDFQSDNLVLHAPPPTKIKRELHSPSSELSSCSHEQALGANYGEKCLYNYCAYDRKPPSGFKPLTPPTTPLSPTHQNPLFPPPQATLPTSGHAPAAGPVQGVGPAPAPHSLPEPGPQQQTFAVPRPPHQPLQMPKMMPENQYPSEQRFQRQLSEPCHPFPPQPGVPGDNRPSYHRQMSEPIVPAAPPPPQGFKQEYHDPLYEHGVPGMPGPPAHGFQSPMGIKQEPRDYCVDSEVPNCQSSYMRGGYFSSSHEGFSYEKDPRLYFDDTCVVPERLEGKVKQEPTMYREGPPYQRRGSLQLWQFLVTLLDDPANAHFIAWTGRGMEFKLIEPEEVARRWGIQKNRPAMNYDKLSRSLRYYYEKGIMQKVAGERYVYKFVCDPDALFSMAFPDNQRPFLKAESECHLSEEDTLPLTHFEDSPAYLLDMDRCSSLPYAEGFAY
Procedure, shortened: as §1

HSF1 = HSF1 (Homo sapiens, UniProt Q00613 1-529); settings: protein: recombinant; tags: N-terminal GST; chain copies: 3; dsDNA, one strand shown
Chain of HSF1 (Q00613 whole entry): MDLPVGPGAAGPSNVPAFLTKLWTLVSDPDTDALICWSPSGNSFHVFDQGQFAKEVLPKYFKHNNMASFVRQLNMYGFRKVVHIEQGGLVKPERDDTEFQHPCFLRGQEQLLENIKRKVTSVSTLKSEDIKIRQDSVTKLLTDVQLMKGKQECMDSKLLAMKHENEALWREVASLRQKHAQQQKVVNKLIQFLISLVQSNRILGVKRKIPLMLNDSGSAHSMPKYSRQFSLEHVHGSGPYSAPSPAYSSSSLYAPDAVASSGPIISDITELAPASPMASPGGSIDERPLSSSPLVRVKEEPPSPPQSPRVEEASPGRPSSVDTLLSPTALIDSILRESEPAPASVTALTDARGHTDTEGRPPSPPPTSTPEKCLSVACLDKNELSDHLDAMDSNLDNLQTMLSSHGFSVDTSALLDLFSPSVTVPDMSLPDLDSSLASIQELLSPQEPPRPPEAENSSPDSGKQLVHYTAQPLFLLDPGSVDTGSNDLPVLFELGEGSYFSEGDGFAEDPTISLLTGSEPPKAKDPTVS
Procedure, shortened: as §1

SPIC = biological target: T2, SPIC (Homo sapiens, UniProt Q8N5J4 1-248); settings: protein: recombinant; tags: N-terminal GST; dsDNA, one strand shown
T2 sequence: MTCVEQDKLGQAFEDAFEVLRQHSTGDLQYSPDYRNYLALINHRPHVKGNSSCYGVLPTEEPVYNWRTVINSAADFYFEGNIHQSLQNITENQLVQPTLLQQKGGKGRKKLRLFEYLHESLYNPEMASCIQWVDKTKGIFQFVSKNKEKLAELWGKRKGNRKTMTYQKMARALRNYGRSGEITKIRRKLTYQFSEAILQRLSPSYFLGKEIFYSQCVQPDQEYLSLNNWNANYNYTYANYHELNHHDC
Procedure, shortened: as §1

ELF4 = ELF4 (Homo sapiens, UniProt Q99607 1-663); settings: protein: recombinant; tags: N-terminal GST; dsDNA, one strand shown
Chain of ELF4 (Q99607 whole entry): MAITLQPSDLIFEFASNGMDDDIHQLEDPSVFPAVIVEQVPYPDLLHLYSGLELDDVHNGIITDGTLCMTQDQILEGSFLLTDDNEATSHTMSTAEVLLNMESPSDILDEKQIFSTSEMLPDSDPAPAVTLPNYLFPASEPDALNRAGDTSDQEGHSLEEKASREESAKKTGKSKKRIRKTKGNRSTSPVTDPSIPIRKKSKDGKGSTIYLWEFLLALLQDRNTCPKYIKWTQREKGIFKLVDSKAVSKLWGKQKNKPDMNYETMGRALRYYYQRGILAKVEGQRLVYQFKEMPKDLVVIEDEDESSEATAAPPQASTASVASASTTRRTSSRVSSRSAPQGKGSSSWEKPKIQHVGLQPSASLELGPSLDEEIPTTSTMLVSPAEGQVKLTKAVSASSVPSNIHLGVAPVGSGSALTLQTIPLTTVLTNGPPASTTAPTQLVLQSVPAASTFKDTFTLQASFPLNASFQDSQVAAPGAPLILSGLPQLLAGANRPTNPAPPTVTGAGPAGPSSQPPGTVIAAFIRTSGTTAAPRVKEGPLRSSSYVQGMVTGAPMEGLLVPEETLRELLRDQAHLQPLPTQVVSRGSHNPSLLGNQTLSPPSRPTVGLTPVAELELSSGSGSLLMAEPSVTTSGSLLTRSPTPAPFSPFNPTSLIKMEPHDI
Procedure, shortened: as §1

ELK4 = biological target: T3, ELK4 (Homo sapiens, UniProt P28324-2 1-405); settings: protein: recombinant; tags: N-terminal GST; dsDNA, one strand shown
T3 sequence: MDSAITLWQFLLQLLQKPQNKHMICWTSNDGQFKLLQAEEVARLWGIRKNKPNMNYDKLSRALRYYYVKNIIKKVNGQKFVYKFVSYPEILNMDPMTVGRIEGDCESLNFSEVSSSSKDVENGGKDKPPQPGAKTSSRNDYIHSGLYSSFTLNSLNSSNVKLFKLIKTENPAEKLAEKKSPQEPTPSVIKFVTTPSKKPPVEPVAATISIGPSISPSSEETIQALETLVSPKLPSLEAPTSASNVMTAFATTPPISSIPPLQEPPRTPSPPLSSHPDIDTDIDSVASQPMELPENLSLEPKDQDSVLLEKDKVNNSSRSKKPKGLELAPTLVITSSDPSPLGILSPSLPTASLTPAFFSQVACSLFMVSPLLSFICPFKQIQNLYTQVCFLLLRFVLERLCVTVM
Procedure, shortened: as §1

ETV2 = biological target: T4, ETV2 (Homo sapiens, UniProt O00321 1-342); settings: protein: recombinant; tags: N-terminal GST; dsDNA, one strand shown
T4 sequence: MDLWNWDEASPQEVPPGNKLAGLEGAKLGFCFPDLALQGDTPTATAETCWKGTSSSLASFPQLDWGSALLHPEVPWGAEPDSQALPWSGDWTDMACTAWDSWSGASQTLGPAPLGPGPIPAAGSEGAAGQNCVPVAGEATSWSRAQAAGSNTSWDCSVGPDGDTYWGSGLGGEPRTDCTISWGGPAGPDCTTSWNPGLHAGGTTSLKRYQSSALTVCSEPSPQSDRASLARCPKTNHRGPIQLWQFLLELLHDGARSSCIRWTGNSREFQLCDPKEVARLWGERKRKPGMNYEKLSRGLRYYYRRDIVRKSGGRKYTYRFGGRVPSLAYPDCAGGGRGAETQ
Procedure, shortened: as §1

ELF3 = biological target: T5, ELF3 (Homo sapiens, UniProt P78545 1-371); settings: protein: recombinant; tags: N-terminal GST; dsDNA, one strand shown
T5 sequence: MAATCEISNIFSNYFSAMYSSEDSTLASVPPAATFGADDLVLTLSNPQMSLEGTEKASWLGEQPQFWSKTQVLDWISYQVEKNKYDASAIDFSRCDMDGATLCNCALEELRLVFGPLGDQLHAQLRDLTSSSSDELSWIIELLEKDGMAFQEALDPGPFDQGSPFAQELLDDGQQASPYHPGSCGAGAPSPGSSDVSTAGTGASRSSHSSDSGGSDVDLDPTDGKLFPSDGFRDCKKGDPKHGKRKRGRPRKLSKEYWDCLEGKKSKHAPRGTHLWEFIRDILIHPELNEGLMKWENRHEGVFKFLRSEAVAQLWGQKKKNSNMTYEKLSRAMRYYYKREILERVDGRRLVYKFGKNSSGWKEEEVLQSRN
Procedure, shortened: as §1

CRX = CRX (Homo sapiens, UniProt O43186 1-299); settings: protein: recombinant; tags: N-terminal GST; dsDNA, one strand shown
Chain of CRX (O43186 whole entry): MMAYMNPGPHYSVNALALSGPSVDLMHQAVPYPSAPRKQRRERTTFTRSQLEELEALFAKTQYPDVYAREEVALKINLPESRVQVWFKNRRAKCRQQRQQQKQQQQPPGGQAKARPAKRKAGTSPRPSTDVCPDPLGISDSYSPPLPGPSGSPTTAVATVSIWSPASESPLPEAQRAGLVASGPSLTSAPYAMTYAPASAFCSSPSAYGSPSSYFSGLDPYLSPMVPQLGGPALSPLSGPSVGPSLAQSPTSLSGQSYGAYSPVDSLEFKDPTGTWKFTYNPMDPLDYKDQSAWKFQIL
Procedure, shortened: as §1

ETV1 = ETV1 (Homo sapiens, UniProt P50549 1-477); settings: protein: recombinant; tags: N-terminal GST; dsDNA, one strand shown
Chain of ETV1 (P50549 whole entry): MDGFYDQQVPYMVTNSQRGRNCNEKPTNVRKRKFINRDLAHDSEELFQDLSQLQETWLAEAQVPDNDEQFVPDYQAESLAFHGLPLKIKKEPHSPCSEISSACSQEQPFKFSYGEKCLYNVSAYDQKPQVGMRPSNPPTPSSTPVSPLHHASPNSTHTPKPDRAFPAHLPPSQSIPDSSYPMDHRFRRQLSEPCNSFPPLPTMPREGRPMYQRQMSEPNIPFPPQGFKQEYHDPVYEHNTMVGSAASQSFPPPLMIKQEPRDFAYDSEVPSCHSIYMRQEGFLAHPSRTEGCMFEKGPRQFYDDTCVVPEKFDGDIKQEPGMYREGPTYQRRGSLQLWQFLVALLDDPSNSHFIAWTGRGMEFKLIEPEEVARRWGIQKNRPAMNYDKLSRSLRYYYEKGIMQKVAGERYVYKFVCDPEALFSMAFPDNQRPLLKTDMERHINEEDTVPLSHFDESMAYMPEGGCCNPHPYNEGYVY
Procedure, shortened: as §1

How did the binding signal (FEV) turn out when TATATA was run?
Its binding signal is 1.21 fold enrichment (6-mer frequency, TF over GST control).

What about the binding signal (ETV5) of the same sequence?
Its binding signal is 1.28 fold enrichment (6-mer frequency, TF over GST control).

What about the binding signal (HSF1) of the same sequence?
The binding signal was 1.42 fold enrichment (6-mer frequency, TF over GST control).

And the binding signal (SPIC)?
Its binding signal is 1.21 fold enrichment (6-mer frequency, TF over GST control).

What about the binding signal (ELF4) of the same sequence?
The binding signal was 1.31 fold enrichment (6-mer frequency, TF over GST control).

And the binding signal (ELK4)?
The binding signal was 1.38 fold enrichment (6-mer frequency, TF over GST control).

What about the binding signal (ETV2) of the same sequence?
The binding signal was 1.08 fold enrichment (6-mer frequency, TF over GST control).

What about the binding signal (ELF3) of the same sequence?
Its binding signal is 1.35 fold enrichment (6-mer frequency, TF over GST control).

And the binding signal (CRX)?
The binding signal was 1.63 fold enrichment (6-mer frequency, TF over GST control).

And the binding signal (ETV1)?
Its binding signal is 1.18 fold enrichment (6-mer frequency, TF over GST control).
